High-throughput results (PubChem BioAssay)
Only some compounds are listed: those with a hit (about 3.3% of all), similar ones and a draw of the others.
Tau FP inhib: tau fibrillization inhibition (FP) | K18 P301L tau heparin fibrillization, Alexa594 FP, 6 h | Potency, µM (titrated, usually from 57.7 µM), for inactives: top-dose activity, negative = inhibition, usual class: inhibitors | hit rate 0.39% among 280,000 | AID 1468; also: nearly all actives have a fitted effect of over 55% in size
Target sequence (P10636 561-689 P618L limits assumed): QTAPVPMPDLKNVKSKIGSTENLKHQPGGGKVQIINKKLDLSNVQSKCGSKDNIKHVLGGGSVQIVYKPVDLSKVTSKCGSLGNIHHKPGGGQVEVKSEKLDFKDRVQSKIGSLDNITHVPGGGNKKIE
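Human tau K18 […] P301L fragment, 15 uM unlabeled plus 0.24 uM Alexa 594-labeled tau (final), with compound and 20 uM heparin in 100 mM sodium acetate pH 7; 6 hr at 37 C, then Alexa 594 FP read.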
Tau fluor cs: counter-screen for tau fibril formation inhibitors. tau K18 P301L Alexa594 fluorescence, heparin fibrillization. AID 1463. hit rate 0.93% among 280,000. Potency, µM (top dose mostly 57.7 µM), for inactives: at the highest dose activity change, negative = decrease; also: nearly all actives have a fitted effect of over 55% in size
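Human tau K18 P301L (15 uM unlabeled, 0.24 uM Alexa 594-labeled) in 100 mM sodium acetate pH 7 with 20 uM heparin, 6 hr at 37 C. ThT 30 uM added, 1 hr ambient; Alexa 594 FP and total fluorescence read at 555/632 nm.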
KinaseGlo FLuc: blocks Kinase-Glo luciferase, a counter-screen artifact; Q27757; Kinase-Glo luciferase, ATP luminescence, 8 min; Potency, µM (highest dose often 38.3 µM), for the others: at the top dose activity change, negative = inhibition, hits mostly inhibitors; hit rate 0.28% among 200,000; also: nearly all actives have a fitted effect of over 60% in size
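Kinase-Glo luciferase light output from ATP and luciferin was measured with 10 uM ATP, within the enzyme's linear range. Buffer: 50 mM imidazole pH 7.2, 50 mM KCl, 7 mM MgCl2, 0.01% Tween 20, 0.05% BSA; luminescence read after 8 min at ambient temperature.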
NPSR antagonist: neuropeptide S receptor (human) antagonism, cAMP; Q6W5P4; CHO-NPSR cells, cAMP TR-FRET, antagonist mode; Potency, µM (series often up to 38.3 µM), without a hit: top-dose activity change, negative = inhibition, hits mostly inhibitors; hit rate 1% among 220,000; also: nearly all actives have a fitted effect of over 50% in size
Target sequence (Q6W5P4 whole entry, looked up): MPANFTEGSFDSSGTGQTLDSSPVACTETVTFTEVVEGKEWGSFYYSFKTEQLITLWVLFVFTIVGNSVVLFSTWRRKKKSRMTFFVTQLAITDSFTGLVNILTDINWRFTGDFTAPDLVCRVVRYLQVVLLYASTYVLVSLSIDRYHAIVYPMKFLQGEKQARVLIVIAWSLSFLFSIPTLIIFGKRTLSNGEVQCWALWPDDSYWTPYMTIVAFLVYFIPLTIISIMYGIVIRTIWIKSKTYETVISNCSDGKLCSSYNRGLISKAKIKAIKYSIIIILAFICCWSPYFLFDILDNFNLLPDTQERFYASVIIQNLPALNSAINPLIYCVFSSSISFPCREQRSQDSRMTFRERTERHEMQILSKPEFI
Tau ThT inhib: blocks human tau fibril formation measured by thioflavin T; recombinant tau K18 P301L (four-repeat tau fragment), heparin-induced fibrillization, ThT fluorescence; P10636; hit rate 2.1% among 270,000; Potency, µM (series often up to 57.4 µM), inactives show at the top dose activity, negative = inhibition, usual class: inhibitors; also: nearly all actives have a fitted effect of over 55% in size
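Tau K18 P301L fragment (15 uM unlabeled plus 0.24 uM Alexa 594-labeled) in 100 mM sodium acetate pH 7 with compound, fibrillization induced by 20 uM heparin for 6 hr at 37 C. Thioflavin T (30 uM) added, fluorescence read after 1 hr (ex 450, em 510 nm).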
Numbers without * were called inactive; u = inconclusive; x = no result given; ! = a repeat was not active; [ ] = dose if it differs, or a comment. Calls follow the shape of the dose curve; as a rule, active = well fitted curve in the direction sought with a large enough effect; inconclusive = small, poorly fitted or top-dose-only effect, or another doubt; inactive = no such curve, though single readings can be large; an effect the other way counts as inactive or inconclusive. % is scaled to controls: 0 for no effect and ±100 for the full control effect; potency is read from the fitted curve at half-maximal effect.

SMILES	Tau FP inhib	Tau fluor cs	KinaseGlo FLuc	NPSR antagonist	Tau ThT inhib
Nc1[nH]c(=O)nc2c1ncn2[C@H]1O[C@@H](CO)[C@@H](O)[C@@H]1O	x	x	-2%[7.66 µM]	x	x
CC(=O)Nc1ccc(C(=O)Nc2ccc3c(c2)N(C2CCCC2)C(=O)c2ccccc2S3)cc1	13µM*	u	x	x	13%
COc1ccc(OCC(=O)NNc2c3ccccc3nc3ccccc23)cc1	u	16µM*[quencher]	4%	u	6.3µM*
CC(C)OP(=O)(OC(C)C)/C(C=O)=N\Nc1ccc([N+](=O)[O-])cc1	5%	-11%	x	u	16µM*
C/C(=N\Nc1ccc(C#N)cc1[N+](=O)[O-])c1ccc(O)cc1	9%	u	x	4%	u
Nc1c(-c2n[nH]c(=S)n2-c2ccc(Cl)cc2Cl)cnn1-c1ccccc1	3%	7%	x	-8%	x
COC(=O)CCC(=O)OC1(C)C(=O)C=C2C=C3CCCN3C=C2C1=O (stereo not drawn)	u	-6%[11.6 µM]	-1%[7.66 µM]	16%	10µM*!
CCOc1ccc(/C=C2\SC(=S)NC2=O)cc1OC	-4%	-18%	-1%	u	u
CCc1ccc(NC(=O)CSC2=Nc3ccccc3C3=NC(CCC(=O)NCc4ccccc4OC)C(=O)N23)cc1 (stereo not drawn)	-6%	-3%	x	x	6%
Cc1ccc(N2C(=O)CC(N3CCN/C3=C3\CC/C(=C\c4ccccc4)C3=O)C2=O)cc1 (stereo not drawn)	-1%	-8%	1%	-5%	-5%
O=C(Nc1ccc(OC(=O)c2ccco2)cc1)c1ccco1	3%	-1%	13µM*	11%[46.1 µM]	-9%
CCCC(=O)Nc1cccc(-c2nc3cc(C)c(C)cc3o2)c1C	-13%	-4%	x	x	u
Cc1ccc(-c2nc3ncccc3o2)cc1NC(=O)c1ccc(-c2cccc(Cl)c2C)o1	1%	3%	x	x	-2%
Cn1cccc1/C=C1\SC(=S)N(NC(=O)c2ccccc2Cl)C1=O	5%	-26%	0%	-5%	11µM*
COC(=O)CCC(=O)OC1(C)C(=O)C2=CN(CC(C)C)C(c3ccc(OC)cc3)=CC2=C(Br)C1=O (stereo not drawn)	8.9µM*!	-7%[11.6 µM]	-3%[7.66 µM]	-24%	10µM*!
CCCNC(=O)[C@H]1O[C@@H]1C(=O)N[C@H](C(=O)N1CCC[C@H]1C(=O)OC)[C@@H](C)CC	-5%	-2%	x	x	-2%
CC(N)(C(=O)O)c1ccc(S(=O)(=O)O)cc1 (stereo not drawn)	0%	0%	x	x	-2%
COc1ccc2c(c1)-c1c(sn(-c3ccc(OC)c(OC)c3)c1=S)C(C)(C)N2	13%	u	-1%	-29%[46.1 µM]	u
O=C(/C=C/c1ccccc1)CC(=O)c1ccccc1O	u	u	x	-11%	13µM*
NC(=O)c1sc2nc(-c3ccco3)ccc2c1N	0%	u	-4%	2%[46.1 µM]	6.3µM*
O=C(O/N=C\c1ccc(N2CCOCC2)c([N+](=O)[O-])c1)c1ccc(F)cc1	-1%	-20%	-1%	-17%[46.1 µM]	5µM*
N#Cc1ccc(/C=N/NC(=O)c2cc(-c3cccs3)nc3ccccc23)cc1	u	u	-1%	0%	-11%
CCOC(=O)c1ccc2[nH]c(CSc3nnc(-c4cccc(F)c4)n3C)cc(=O)c2c1	2%	5%	x	x	0%
CCCCNc1c2c(nc3c(-c4ccccc4)c(C)nn13)CCC2	-4%	-8%	1%	10µM*	-12%
C(=N\Nc1nc(-c2ccccc2)cs1)/c1cccnc1	12%	16µM*[quencher]	-1%	-24%[46.1 µM]	16µM*
SMILES	Tau FP inhib	Tau fluor cs	KinaseGlo FLuc	NPSR antagonist	Tau ThT inhib
O=P1(O)Oc2c(c(-c3ccccc3)cc3ccccc23)-c2c(-c3ccccc3)cc3ccccc3c2O1	1%	8%	1%	x	6%
c1ccc(Nc2cccc(Nc3ccccc3)n2)cc1	3%	13µM*[quencher]	-1%	1%[46.1 µM]	14µM*
Cc1ccc2[nH]c3c(=O)n(CC(=O)Nc4ccc(Br)cc4C)ncc3c2c1	-10%	-2%	x	x	4%
CC(C)OP(=O)(OC(C)C)C(Nc1ccc([N+](=O)[O-])cc1)c1cccc([N+](=O)[O-])c1 (stereo not drawn)	1%	-21%	x	-52%	-14%
CCc1ccc(NC(=O)CCCc2nnc3n(CC(C)C)c(=O)c4sccc4n23)cc1	5%	-19%	x	x	-2%
Cc1ccc(NC(=S)N(CCCN2CCCC2)Cc2cccn2Cc2ccc(Cl)cc2)cc1Cl	0%	u	-1%	-59%	u
COc1ccc(Nc2oc(COc3ccc(Cl)cc3)nc2C#N)cc1	11%	20µM*[quencher]	-1%	-16%[46.1 µM]	u
O=C(O)C[C@H](Nc1ccccc1)C(=O)O	x	x	-1%[7.66 µM]	x	x
O=C1C(Nc2ccccc2)=C(NS(=O)(=O)c2ccccc2)C(=O)c2ccccc21	-6%	-28%	-6%	-13%	u
CC(C)(C)C(=O)N1CCN(c2ccc([N+](=O)[O-])c(NCc3cccnc3)c2)CC1	1%	4%	0%	-32%	u
Cc1ccc2c(=O)c(C(=O)c3ccccc3)cn(CC(=O)Nc3ccccc3)c2n1	-2%	-2%	x	x	-3%
Cc1ccc2nc(C)c(C(=O)N/N=C/c3ccc(N4CCOCC4)cc3)cc2c1	3%	-5%	-5%	0%	u
COc1cc(NC2=Nc3cccc4cccc2c34)cc(OC)c1OC	2%	6%	-6%	-2%	3%
Cc1ccc(NC(=O)c2cccc(NC(=O)N3CCSc4ncccc43)c2)cc1F	u	0%	x	x	u
Cn1cc(/C=C2\SC(=S)N(NC(=O)c3ccccc3Cl)C2=O)c2ccccc21	-19%	-23%	-2%	-12%	1.1µM*
COc1ccc(C2=CC3=C(Br)C(=O)C(C)(O)C(=O)C3=CO2)cc1 (stereo not drawn)	u	u	-5%	-12%	18µM*!
CCN1C/C(=C/c2ccc(N3CCOCC3)cc2)C(=O)/C(=C/c2ccc(N3CCOCC3)cc2)C1	-7%	-10%	x	-15%[46.1 µM]	0.63µM*
O=C(NCCSc1c(-c2ccc(Cl)cc2)[nH]c2ccccc12)c1ccc(S(=O)(=O)N2CCOCC2)cc1	-14%	4µM*[quencher]	x	x	-6%
Cc1cccc(N2C(S)=C(C#N)C(=O)NC23CCCCC3)c1	u	-25%	1%	6%	32µM*
NC(CSS(=O)(=O)O)=NCCC12CC3CC(CC(O)(C3)C1)C2	u	-12%	-1%	10%	3.5µM*
CCc1ccc(S(=O)(=O)c2nnn3c2nc(NC2CCCC2)c2sccc23)cc1	u	-12%	x	x	9%
CC(C)N1CCC2(CC1)C(C#N)=C(N)NC(S)=C2C#N	u	u	x	3%[46.1 µM]	20µM*
CCOC(=O)/C=C/CCCC=O	u	-20%	1%	x	-14%
Cc1ccccc1NC(=O)Cn1cc(S(=O)(=O)N2CCCC2)c(S(=O)(=O)N2CCCC2)c1	-7%	-15%	x	x	-5%
Cc1cc(C(=O)N/N=C/c2cccs2)n[nH]1	u	10%	-5%	-4%	4%
